Measured values reported in PubChem BioAssay (NCATS).
Records with an inconclusive call do not appear. Activity calls are given as the source filed them. Calls come from the whole dose curve; as a rule, active = well fitted cell-killing curve with a large enough effect; inconclusive = small, poorly fitted or top-dose-only effect, or effect the other way; inactive = no such curve, though single readings can be large or run the other way.

Assays:
[1] = Quantitative High-Throughput drug screen in 47 multiple myeloma cell lines against the NCATS MIPE library collection: OCIMY1_PLB cell viability assay (AID 1918979); note: nearly all actives have a fitted effect of over 35% in size;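 for viability: 100% = DMSO-only wells and 0% = cell-free media-only wells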
Procedure, shortened: (§1)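 MIPE 4.0 approved/investigational drugs; 500 cells/well; 48 h 37 °C humidified 5% CO2; CTG luminescence readout; DMSO = 100%, media = 0% viability.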

[2] = Quantitative High-Throughput drug screen in 47 multiple myeloma cell lines against the NCATS MIPE library collection: MM1S_ATCC cell viability assay (AID 1918980); note: nearly all actives have a fitted effect of over 45% in size
Procedure, shortened: as §1

[3] = Quantitative High-Throughput drug screen in 47 multiple myeloma cell lines against the NCATS MIPE library collection: MM1R_ATCC cell viability assay (AID 1918981); note: nearly all actives have a fitted effect of over 35% in size
Procedure, shortened: as §1

[4] = Quantitative High-Throughput drug screen in 47 multiple myeloma cell lines against the NCATS MIPE library collection: LP1_DSMZ cell viability assay (AID 1918982); note: nearly all actives have a fitted effect of over 35% in size
Procedure, shortened: as §1

[5] = Quantitative High-Throughput drug screen in 47 multiple myeloma cell lines against the NCATS MIPE library collection: L363_DSMZ cell viability assay (AID 1918984); note: nearly all actives have a fitted effect of over 40% in size
Procedure, shortened: as §1

[6] = Quantitative High-Throughput drug screen in 47 multiple myeloma cell lines against the NCATS MIPE library collection: KMS34_JCRB cell viability assay (AID 1918985); note: nearly all actives have a fitted effect of over 40% in size
Procedure, shortened: as §1

[7] = Quantitative High-Throughput drug screen in 47 multiple myeloma cell lines against the NCATS MIPE library collection: OCIMY7_PLB cell viability assay (AID 1918987); conditions: OCI-MY7 myeloma viability, CellTiter-Glo ATP, 48 h; viability (% of DMSO): at 45.8 µM (top of the series); note: nearly all actives have a fitted effect of over 65% in size
Procedure, shortened: as §1

[8] = Quantitative High-Throughput drug screen in 47 multiple myeloma cell lines against the NCATS MIPE library collection: OPM1_PLB cell viability assay (AID 1918989); note: nearly all actives have a fitted effect of over 40% in size
Procedure, shortened: as §1

[9] = Quantitative High-Throughput drug screen in 47 multiple myeloma cell lines against the NCATS MIPE library collection: SKMM1_PLB cell viability assay (AID 1919863); conditions: SKMM1 myeloma viability, CellTiter-Glo ATP, 48 h; viability: stronger effect = lower value; note: nearly all actives have a fitted effect of over 35% in size
Procedure, shortened: as §1

[10] = Quantitative High-Throughput drug screen in 47 multiple myeloma cell lines against the NCATS MIPE library collection: U266_ATCC cell viability assay (AID 1919864); note: nearly all actives have a fitted effect of over 35% in size;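 for viability (% of DMSO control): 0% = media-only wells without cells and 100% = DMSO-only wells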
Procedure, shortened: as §1

[11] = Quantitative High-Throughput drug screen in 47 multiple myeloma cell lines against the NCATS MIPE library collection: XG6_PLB cell viability assay (AID 1919865); note: nearly all actives have a fitted effect of over 40% in size
Procedure, shortened: as §1

[12] = Quantitative High-Throughput drug screen in 47 multiple myeloma cell lines against the NCATS MIPE library collection: XG1_PLB cell viability assay (AID 1919866); note: nearly all actives have a fitted effect of over 35% in size
Procedure, shortened: as §1

[13] = Quantitative High-Throughput drug screen in 47 multiple myeloma cell lines against the NCATS MIPE library collection: VP6_DJ cell viability assay (AID 1919867); note: nearly all actives have a fitted effect of over 40% in size
Procedure, shortened: as §1

[14] = Quantitative High-Throughput drug screen in 47 multiple myeloma cell lines against the NCATS MIPE library collection: PE2_PLB cell viability assay (AID 1919869); note: nearly all actives have a fitted effect of over 35% in size
Procedure, shortened: as §1

[15] = Quantitative High-Throughput drug screen in 47 multiple myeloma cell lines against the NCATS MIPE library collection: PCM6_Riken cell viability assay (AID 1919870); note: nearly all actives have a fitted effect of over 30% in size
Procedure, shortened: as §1

[16] = Quantitative High-Throughput drug screen in 47 multiple myeloma cell lines against the NCATS MIPE library collection: RPMI8226_ATCC cell viability assay (AID 1919871); note: nearly all actives have a fitted effect of over 30% in size
Procedure, shortened: as §1

[17] = Quantitative High-Throughput drug screen in 47 multiple myeloma cell lines against the NCATS MIPE library collection: KMS28PE_JCRB cell viability assay (AID 1918983); note: nearly all actives have a fitted effect of over 35% in size
Procedure, shortened: as §1

[18] = Quantitative High-Throughput drug screen in 47 multiple myeloma cell lines against the NCATS MIPE library collection: OCIMY5_PLB cell viability assay (AID 1918988); note: nearly all actives have a fitted effect of over 65% in size
Procedure, shortened: as §1

[19] = Quantitative High-Throughput drug screen in 47 multiple myeloma cell lines against the NCATS MIPE library collection: UTMC2_PLB cell viability assay (AID 1919868); conditions: CellTiter-Glo ATP luminescence, 48 h; viability (% of DMSO control): at 45.8 µM (top of the series); note: nearly all actives have a fitted effect of over 55% in size;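 for viability (% of DMSO control): 100% = DMSO-only wells and 0% = media-only wells without cells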
Procedure, shortened: as §1

[20] = Quantitative High-Throughput drug screen in 47 multiple myeloma cell lines against the NCATS MIPE library collection: OPM2_DSMZ cell viability assay (AID 1919872); note: nearly all actives have a fitted effect of over 30% in size
Procedure, shortened: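 Viability readout: CellTiter-Glo luminescence following 5 min room-temperature incubation with reagent. Prior exposure: 48 h, 37C, humidified 5% CO2, 500 cells per well.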
Potency is the fitted concentration of half-maximal effect.

CC(C)[C@H](CO)Nc1nc(Nc2cccc(Cl)c2)c2ncn(C(C)C)c2n1
active: Potency [1] 23500 nM | Potency [2] 5900 nM | Potency [3] 18700 nM | Potency [4] 23500 nM | Potency [6] 18700 nM | Potency [7] 6620 nM | Potency [8] 23500 nM | Potency [9] 20900 nM | Potency [10] 18700 nM | Potency [11] 5260 nM | Potency [12] 6620 nM | Potency [13] 13200 nM | Potency [14] 18700 nM | Potency [15] 16600 nM | Potency [16] 26400 nM
inactive: Potency [5]

CC[C@]12C=CCN3CC[C@@]4(c5cc([C@@]6(C(=O)OC)C[C@H]7C[C@@H](C(C)(F)F)CN(Cc8c6[nH]c6ccccc86)C7)c(OC)cc5N(C)[C@H]4[C@@](O)(C(=O)OC)[C@H]1OC(C)=O)[C@@H]32
active: Potency [1] 46.9 nM | Potency [2] 148 nM | Potency [3] 469 nM | Potency [4] 20.9 nM | Potency [17] 4.7 nM | Potency [6] 5.9 nM | Potency [7] 1 nM | Potency [18] 1.9 nM | Potency [8] 16.6 nM | Potency [9] 9.3 nM | Potency [10] 1660 nM | Potency [19] 1 nM | Potency [15] 10.5 nM | Potency [16] 166 nM | Potency [20] 11.8 nM

Cc1nc(NC(=O)N2CCC[C@@H]2C(N)=O)sc1-c1ccnc(C(C)(C)C(F)(F)F)c1
inactive: Potency [15]
active: Potency [1] 93.5 nM | Potency [2] 3320 nM | Potency [3] 1660 nM | Potency [4] 1480 nM | Potency [17] 296 nM | Potency [6] 1870 nM | Potency [18] 935 nM | Potency [8] 2960 nM | Potency [10] 8330 nM | Potency [11] 1870 nM | Potency [12] 3320 nM | Potency [14] 4690 nM | Potency [16] 3320 nM | Potency [20] 20900 nM

C=CC1=C(C(=O)O)N2C(=O)[C@@H](NC(=O)C(=NO)c3csc(N)n3)[C@H]2SC1
active: Potency [15] 11800 nM
inactive: Potency [1] | Potency [2] | Potency [3] | Potency [4] | Potency [17] | Potency [6] | Potency [18] | Potency [8] | Potency [11] | Potency [14] | Potency [16] | Potency [20]

C=Cc1c(C)c2cc3nc(cc4[nH]c(cc5nc(cc1[nH]2)C(C)=C5CCC(=O)O)c(CCC(=O)OC)c4C)[C@@]1(C)C3=CC=C(C(=O)OC)[C@H]1C(=O)OC
active: Potency [1] 2350 nM | Potency [2] 52.6 nM | Potency [3] 93.5 nM | Potency [17] 743 nM | Potency [5] 526 nM | Potency [6] 743 nM | Potency [7] 662 nM | Potency [18] 41.8 nM | Potency [8] 372 nM | Potency [9] 743 nM | Potency [10] 296 nM | Potency [12] 93.5 nM | Potency [13] 118 nM | Potency [19] 105 nM | Potency [14] 209 nM | Potency [15] 83.3 nM | Potency [16] 935 nM | Potency [20] 1050 nM

C=CCNc1c(O)cc2c(O)c1C[C@@H](C)C[C@H](OC)[C@@H](O)[C@@H](C)C=C(C)[C@H](OC(N)=O)[C@@H](OC)C=CC=C(C)C(=O)N2
active: Potency [1] 1480 nM | Potency [2] 1180 nM | Potency [3] 526 nM | Potency [17] 418 nM | Potency [5] 33.2 nM | Potency [6] 296 nM | Potency [7] 209 nM | Potency [18] 235 nM | Potency [8] 526 nM | Potency [10] 418 nM | Potency [11] 1050 nM | Potency [12] 418 nM | Potency [13] 118 nM | Potency [19] 418 nM | Potency [14] 1480 nM | Potency [15] 833 nM | Potency [16] 418 nM | Potency [20] 1660 nM

C=C1C(=CC=C2CCC[C@]3(C)[C@@H]([C@H](C)CCCC(C)(C)O)CC[C@@H]23)C[C@@H](O)C[C@@H]1O
active: Potency [2] 1480 nM | Potency [3] 18700 nM | Potency [4] 20900 nM | Potency [17] 33200 nM | Potency [7] 6620 nM | Potency [8] 5260 nM | Potency [10] 4180 nM | Potency [11] 3720 nM | Potency [12] 5260 nM | Potency [13] 5260 nM | Potency [19] 5260 nM | Potency [14] 13200 nM | Potency [15] 7430 nM
inactive: Potency [1]

NC(=O)c1ncn([C@@H]2O[C@H](CO)[C@@H](O)[C@@H]2O)c1N
inactive: Potency [1] | Potency [2] | Potency [3] | Potency [4] | Potency [17] | Potency [6] | Potency [8] | viability [9] 159% | Potency [10] | Potency [11] | Potency [14] | Potency [15] | Potency [16]

c1cncc(CN2CCC(n3ncc4c(N5CCOCC5)nc(-c5ccc6[nH]ccc6c5)nc43)CC2)c1
active: Potency [1] 16600 nM | Potency [2] 5900 nM | Potency [3] 5900 nM | Potency [4] 5900 nM | Potency [17] 6620 nM | Potency [7] 9350 nM | Potency [18] 13200 nM | Potency [8] 2640 nM | Potency [9] 23500 nM | Potency [10] 5260 nM | Potency [11] 1660 nM | Potency [12] 935 nM | Potency [13] 3320 nM | Potency [14] 1480 nM | Potency [15] 11800 nM | Potency [16] 6620 nM | Potency [20] 14800 nM

CCn1c(=O)c2c(nc(C=Cc3ccc(OC)c(OC)c3)n2C)n(CC)c1=O
inactive: Potency [1] | Potency [3] | Potency [4] | Potency [17] | Potency [6] | viability [9] 123% | Potency [12] | Potency [19] | Potency [15]
active: Potency [2] 26400 nM | Potency [14] 14800 nM
